Measured values reported in PubChem BioAssay (Tox21).
Records with an inconclusive call do not appear. Active and inactive are the calls of the source. Unless noted, calls follow the shape of the dose curve; as a rule, active = well fitted curve in the direction sought with a large enough effect in the repeat runs; inconclusive = weak or mixed curves; inactive = no such curve, though single readings can be large; an effect the other way counts as inactive or inconclusive.

How the values were obtained:
[1] = qHTS assay to identify small molecule antagonists of the sonic hedgehog signaling (Shh) pathway (AID 1259369; calls by dose curve; also: nearly all actives have a fitted effect of over 45% in size; also: potency is read from the fitted curve at half-maximal effect)
Procedure, shortened: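 NIH/3T3-derived 3T3Gli1-Luc cells with stably integrated Gli1-Luc reporter were preincubated 4hr at 37 C, then given compounds in DMSO plus Shh conditioned medium and incubated 24hr. Firefly luciferase luminescence read after 30min reagent at room temperature.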

[2] = qHTS assay to identify small molecule agonists of the androgen receptor (AR) signaling pathway in the presence of an antagonist - cell viability counter screen (AID 1259379); also: nearly all actives have a fitted effect of over 25% in size; also: potency is read from the fitted curve at half-maximal effect
Procedure, shortened: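 MDA-kb2 human breast carcinoma cells (stable MMTV-luciferase, AR/GR responsive) were seeded 3,000 cells/well, pre-incubated 5 hr at 37C without CO2, then given 3.0uM nilutamide and compounds at 15 concentrations for 16 hr. Viability was read by CellTiter-Fluor fluorescence.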

[3] = qHTS assay to identify small molecule agonists of the estrogen receptor beta (ER-beta) signaling pathway - cell viability counter screen (AID 1259380); also: nearly all actives have a fitted effect of over 30% in size; also: potency is read from the fitted curve at half-maximal effect
Procedure, shortened: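 ER-beta-UAS-bla HEK293T cells in medium with 2% charcoal-stripped FBS were preincubated 6 hr at 37C, dosed with compound in DMSO for 16 hr, then after the bla read, CellTiter-Glo was added for 30 min at room temperature; luminescence recorded.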

[4] = qHTS assay to identify small molecule antagonists of the estrogen receptor beta (ER-beta) signaling pathway - cell viability counter screen (AID 1259382); also: nearly all actives have a fitted effect of over 55% in size; also: potency is read from the fitted curve at half-maximal effect
Procedure, shortened: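 ER-beta-UAS-bla HEK293T cells (2,000/well, 2% charcoal-stripped FBS) were pre-incubated 6 hr at 37C, then given compound plus 1nM final 17-beta-estradiol for 16 hr. Viability was read in the same wells by CellTiter-Glo luminescence after 30 min at room temperature.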

[5] = qHTS assay to identify small molecule agonists of the progesterone receptor (PR) signaling pathway - cell viability counter screen (AID 1346799; calls by dose curve; also: nearly all actives have a fitted effect of over 45% in size; also: potency is read from the fitted curve at half-maximal effect)
Procedure, shortened: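 Cytotoxicity in PR-bla HEK293T cells: 16 h compound, 37C; CellTiter-Glo added post-FRET read; luminescence after 30 min RT.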

[6] = qHTS assay to identify small molecule antagonists of the TGF-beta/Smad signaling pathway - cell viability counter screen (AID 1346824); also: nearly all actives have a fitted effect of over 50% in size
Procedure, shortened: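 SBE-bla HEK 293T cells, incubated overnight, then compound plus 0.25 ng/mL TGF-beta1 (stock added) for 5 hr at 37 C. Viability was read in the same wells by CellTiter-Glo luminescence after 30 min at room temperature.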

[7] = qHTS assay to identify small molecule agonists of the TGF-beta/Smad signaling pathway - cell viability counter screen (AID 1346829); also: top concentration of the series differs between compounds; nearly all actives have a fitted effect of over 45% in size
Procedure, shortened: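 Tox21 qHTS format: SBE-bla HEK 293T cells treated with DMSO-dissolved compounds for 5 hr; CellTiter-Glo luminescence after 30 min at room temperature.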

[8] = qHTS assay to identify small molecule agonists of the TGF-beta/Smad signaling pathway (AID 1346859; active = well fitted activation curve with a large enough effect in the signal ratio in the repeat runs, not every such curve was filed as active; the % refers to the signal ratio; also: series mostly up to about 77 µM)
Procedure, shortened: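 Stable Smad binding element-beta-lactamase HEK 293T cells; 5 hr compound exposure at 37 C under 5% CO2; 2 hr room-temperature substrate step; fluorescence excited at 405 nm, collected at 460 nm and 530 nm.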

[9] = target: Thyrotropin-releasing hormone receptor (Homo sapiens) (UniProt P34981); experiment: qHTS assay to identify small molecule antagonists of the thyrotropin-releasing hormone receptor (TRHR) signaling pathway (AID 1346877; active = well fitted inhibition curve with a large enough effect in the repeat runs, not every such curve was filed as active; also: series mostly up to about 51 µM)
Procedure, shortened: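 TRHR-expressing HEK293 cells were seeded, cultured 18 h at 37 °C, then loaded with calcium dye for 2 h. Compounds were pre-incubated 5 min at room temperature before 1 nM TRH (final) was added, and kinetic fluorescence was recorded for 3 min.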

[10] = target: Thyrotropin-releasing hormone receptor (Homo sapiens) (UniProt P34981); experiment: qHTS assay to identify small molecule agonists of the thyrotropin-releasing hormone receptor (TRHR) signaling pathway (AID 1346891; calls by dose curve; also: series mostly up to about 58 µM)
Procedure, shortened: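 In 1536-format, 1500 TRHR-Hek293 cells per well grew 18 h, took up calcium dye for 2 h at 37 °C, received compound, and were read kinetically; 15-point titrations, triplicates.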

[11] = target: Estrogen receptor (Homo sapiens) (UniProt P03372); experiment: qHTS assay to identify small molecule agonists of the estrogen receptor alpha (ER-alpha) signaling pathway in the presence of an antagonist (AID 1259383; calls by dose curve; also: top concentration of the series differs between compounds; nearly all actives have a fitted effect of over 15% in size)
Procedure, shortened: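 VM7Luc4E2 cells (endogenous full-length ER-alpha, 4×ERE-luciferase) were precultured 5 days in phenol red-free medium with 10% charcoal-stripped FBS, given 10.0nM ICI-182,780 (final), then treated with compounds at 15 concentrations for 22hr at 37C; luminescence read with ONE-Glo.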

[12] = qHTS assay to identify small molecule agonists of the estrogen receptor alpha (ER-alpha) signaling pathway in the presence of an antagonist - cell viability counter screen (AID 1259386);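 also: series mostly up to about 92 µM; cells exposed to compounds for 22 h at 37 °C before the viability read; nearly all actives have a fitted effect of over 30% in size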
Procedure, shortened: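 VM7Luc4E2 cells (endogenous full-length ER-alpha, 4×ERE-luciferase) were held 5 days in phenol red-free medium with 10% charcoal-stripped FBS, plated, then given 10.0nM ICI-182,780 and compounds at 15 concentrations for 22hr at 37C; viability read by CellTiter-Fluor fluorescence.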

[13] = target: Progesterone receptor (Homo sapiens) (UniProt P06401); experiment: qHTS assay to identify small molecule agonists of the progesterone receptor (PR) signaling pathway (AID 1346784; calls by dose curve; also: nearly all actives have a fitted effect of over 30% in size)
Procedure, shortened: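 Using charcoal-stripped serum (2%) to limit endogenous steroids, PR-UAS-bla HEK 293T cells received compounds for 16 hr at 37C after 6 hr plating; beta-lactamase FRET fluorescence was recorded following 2 hr substrate loading at room temperature.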

[14] = qHTS assay to identify small molecule antagonists of the progesterone receptor (PR) signaling pathway - cell viability counter screen (AID 1346798); also: nearly all actives have a fitted effect of over 50% in size; also: potency is read from the fitted curve at half-maximal effect
Procedure, shortened: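 ATP content as viability readout: CellTiter-Glo luminescence, 30 min room temperature, in PR-UAS-bla HEK293T cells after 16 hr compound/R5020 treatment at 37C and 5% CO2.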

[15] = target: Progesterone receptor (Homo sapiens) (UniProt P06401); experiment: qHTS assay to identify small molecule antagonists of the progesterone receptor (PR) signaling pathway (AID 1346795; active = well fitted inhibition curve with a large enough effect in the signal ratio in the repeat runs, not every such curve was filed as active; the % refers to the signal ratio)
Procedure, shortened: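 Inhibition of R5020-induced (1 nM final) beta-lactamase reporter signal in PR-UAS-bla HEK293T cells was scored by FRET fluorescence after overnight (16 hr) compound treatment.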

[16] = qHTS assay to identify small molecule agonists or antagonists of the thyroid stimulating hormone receptor (TSHR) signaling pathway - wild type cell line counter screen (AID 1259384; calls by dose curve)
Procedure, shortened: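 Wild-type Hek293 cells, 800/well, 18 h at 37C, then compound with Ro20-1724 for 30 min RT. cAMP by HTRF (cAMP-d2/anti-cAMP cryptate), 1 h RT, fluorescence read. 15 concentrations, triplicates.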

[17] = target: Thyrotropin receptor (Homo sapiens) (UniProt P16473); experiment: qHTS assay to identify small molecule antagonists of the thyroid stimulating hormone receptor (TSHR) signaling pathway (AID 1259385; calls by dose curve; also: nearly all actives have a fitted effect of over 20% in size)
Procedure, shortened: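 TSHR-HEK293 cells (800/well) plated 18 h, then compounds with Ro20-1724 and TSH at 1.5 ng/mL final, 30 min at room temperature. cAMP quantified by HTRF (cAMP-d2/anti-cAMP-cryptate, 1 h); 15 concentrations in triplicate.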

[18] = target: Androgen receptor (Homo sapiens) (UniProt P10275); experiment: qHTS assay to identify small molecule agonists of the androgen receptor (AR) signaling pathway in the presence of an antagonist (AID 1259381; calls by dose curve; also: nearly all actives have a fitted effect of over 15% in size)
Procedure, shortened: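 MDA-kb2 human breast carcinoma cells carrying an MMTV-luciferase reporter (AR- and GR-responsive) were treated with compounds at 15 concentrations plus 3.0uM final nilutamide for 16hr at 37C without CO2; luminescence was read after ONE-Glo addition.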

Measured: Potency

Estrogen receptor (Homo sapiens), sequence (P03372 whole entry, looked up): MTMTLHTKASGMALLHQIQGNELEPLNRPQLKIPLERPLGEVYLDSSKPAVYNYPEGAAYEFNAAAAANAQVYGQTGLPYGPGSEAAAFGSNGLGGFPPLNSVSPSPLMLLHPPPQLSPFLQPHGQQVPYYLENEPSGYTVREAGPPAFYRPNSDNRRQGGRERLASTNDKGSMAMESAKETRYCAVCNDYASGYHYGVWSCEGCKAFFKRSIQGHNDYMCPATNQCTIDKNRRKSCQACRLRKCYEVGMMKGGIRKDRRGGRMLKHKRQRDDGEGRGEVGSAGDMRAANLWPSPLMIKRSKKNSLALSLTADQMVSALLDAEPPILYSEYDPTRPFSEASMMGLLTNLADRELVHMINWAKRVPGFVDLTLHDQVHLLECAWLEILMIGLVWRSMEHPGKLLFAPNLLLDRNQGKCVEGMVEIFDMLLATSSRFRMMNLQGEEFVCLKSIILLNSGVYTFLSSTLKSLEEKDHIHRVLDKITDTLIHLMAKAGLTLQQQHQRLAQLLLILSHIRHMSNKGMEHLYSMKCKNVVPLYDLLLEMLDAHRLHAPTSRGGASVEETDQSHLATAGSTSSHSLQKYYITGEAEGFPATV
Progesterone receptor (Homo sapiens), sequence (P06401 whole entry, looked up): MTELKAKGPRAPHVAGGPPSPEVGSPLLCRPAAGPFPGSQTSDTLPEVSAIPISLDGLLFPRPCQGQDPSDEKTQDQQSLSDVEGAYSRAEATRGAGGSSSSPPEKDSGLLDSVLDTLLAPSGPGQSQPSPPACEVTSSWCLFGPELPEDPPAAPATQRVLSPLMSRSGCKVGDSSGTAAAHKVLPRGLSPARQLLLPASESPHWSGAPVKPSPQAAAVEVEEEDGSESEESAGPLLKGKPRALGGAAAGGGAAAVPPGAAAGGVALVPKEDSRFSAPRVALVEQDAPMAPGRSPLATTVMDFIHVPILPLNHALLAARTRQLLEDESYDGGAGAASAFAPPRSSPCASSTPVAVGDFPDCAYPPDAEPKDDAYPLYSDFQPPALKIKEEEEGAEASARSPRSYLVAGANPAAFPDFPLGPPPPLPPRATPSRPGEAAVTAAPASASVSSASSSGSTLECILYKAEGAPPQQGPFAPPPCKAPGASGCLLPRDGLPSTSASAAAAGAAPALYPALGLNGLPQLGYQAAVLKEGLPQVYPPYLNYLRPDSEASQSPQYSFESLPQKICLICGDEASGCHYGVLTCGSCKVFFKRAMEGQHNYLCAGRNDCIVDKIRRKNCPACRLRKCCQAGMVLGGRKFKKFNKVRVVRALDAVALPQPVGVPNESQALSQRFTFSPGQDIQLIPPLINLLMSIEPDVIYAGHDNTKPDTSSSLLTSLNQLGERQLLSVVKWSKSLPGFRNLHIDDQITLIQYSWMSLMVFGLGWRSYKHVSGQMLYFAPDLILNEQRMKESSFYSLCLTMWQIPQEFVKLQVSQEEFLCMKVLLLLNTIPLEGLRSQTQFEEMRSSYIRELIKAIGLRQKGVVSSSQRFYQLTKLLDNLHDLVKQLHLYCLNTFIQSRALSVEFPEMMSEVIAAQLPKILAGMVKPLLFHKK
Thyrotropin receptor (Homo sapiens), sequence (P16473 whole entry, looked up): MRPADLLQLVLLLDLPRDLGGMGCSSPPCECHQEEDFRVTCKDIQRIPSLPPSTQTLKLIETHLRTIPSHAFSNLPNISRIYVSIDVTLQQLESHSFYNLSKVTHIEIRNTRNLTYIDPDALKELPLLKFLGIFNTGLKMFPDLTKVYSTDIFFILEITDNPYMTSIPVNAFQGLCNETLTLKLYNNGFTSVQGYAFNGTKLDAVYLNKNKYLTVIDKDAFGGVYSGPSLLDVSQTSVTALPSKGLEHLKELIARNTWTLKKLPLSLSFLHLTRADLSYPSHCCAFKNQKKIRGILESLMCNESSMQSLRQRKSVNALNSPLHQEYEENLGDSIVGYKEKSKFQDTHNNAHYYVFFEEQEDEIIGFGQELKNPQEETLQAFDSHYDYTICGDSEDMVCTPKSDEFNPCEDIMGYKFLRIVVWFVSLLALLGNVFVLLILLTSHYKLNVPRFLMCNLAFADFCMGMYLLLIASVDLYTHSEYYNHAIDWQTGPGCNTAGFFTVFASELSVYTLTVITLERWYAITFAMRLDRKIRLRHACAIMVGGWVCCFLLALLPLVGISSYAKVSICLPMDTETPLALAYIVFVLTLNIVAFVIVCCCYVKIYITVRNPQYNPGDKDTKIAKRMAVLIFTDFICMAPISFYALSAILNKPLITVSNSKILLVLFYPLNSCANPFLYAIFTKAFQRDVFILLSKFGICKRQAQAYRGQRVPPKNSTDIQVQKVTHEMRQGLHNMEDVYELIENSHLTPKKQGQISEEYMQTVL
Thyrotropin-releasing hormone receptor (Homo sapiens), sequence (P34981 whole entry, looked up): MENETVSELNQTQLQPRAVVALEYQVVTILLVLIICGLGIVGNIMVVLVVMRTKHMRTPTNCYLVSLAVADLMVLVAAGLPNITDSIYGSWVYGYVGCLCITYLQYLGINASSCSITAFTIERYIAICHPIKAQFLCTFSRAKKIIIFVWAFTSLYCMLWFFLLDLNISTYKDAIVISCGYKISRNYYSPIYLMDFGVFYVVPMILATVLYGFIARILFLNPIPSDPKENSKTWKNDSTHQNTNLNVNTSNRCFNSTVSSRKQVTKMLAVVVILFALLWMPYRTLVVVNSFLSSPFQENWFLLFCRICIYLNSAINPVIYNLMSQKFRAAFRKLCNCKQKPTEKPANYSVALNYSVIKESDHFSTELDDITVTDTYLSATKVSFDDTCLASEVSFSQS
Androgen receptor (Homo sapiens), sequence (P10275 whole entry, looked up): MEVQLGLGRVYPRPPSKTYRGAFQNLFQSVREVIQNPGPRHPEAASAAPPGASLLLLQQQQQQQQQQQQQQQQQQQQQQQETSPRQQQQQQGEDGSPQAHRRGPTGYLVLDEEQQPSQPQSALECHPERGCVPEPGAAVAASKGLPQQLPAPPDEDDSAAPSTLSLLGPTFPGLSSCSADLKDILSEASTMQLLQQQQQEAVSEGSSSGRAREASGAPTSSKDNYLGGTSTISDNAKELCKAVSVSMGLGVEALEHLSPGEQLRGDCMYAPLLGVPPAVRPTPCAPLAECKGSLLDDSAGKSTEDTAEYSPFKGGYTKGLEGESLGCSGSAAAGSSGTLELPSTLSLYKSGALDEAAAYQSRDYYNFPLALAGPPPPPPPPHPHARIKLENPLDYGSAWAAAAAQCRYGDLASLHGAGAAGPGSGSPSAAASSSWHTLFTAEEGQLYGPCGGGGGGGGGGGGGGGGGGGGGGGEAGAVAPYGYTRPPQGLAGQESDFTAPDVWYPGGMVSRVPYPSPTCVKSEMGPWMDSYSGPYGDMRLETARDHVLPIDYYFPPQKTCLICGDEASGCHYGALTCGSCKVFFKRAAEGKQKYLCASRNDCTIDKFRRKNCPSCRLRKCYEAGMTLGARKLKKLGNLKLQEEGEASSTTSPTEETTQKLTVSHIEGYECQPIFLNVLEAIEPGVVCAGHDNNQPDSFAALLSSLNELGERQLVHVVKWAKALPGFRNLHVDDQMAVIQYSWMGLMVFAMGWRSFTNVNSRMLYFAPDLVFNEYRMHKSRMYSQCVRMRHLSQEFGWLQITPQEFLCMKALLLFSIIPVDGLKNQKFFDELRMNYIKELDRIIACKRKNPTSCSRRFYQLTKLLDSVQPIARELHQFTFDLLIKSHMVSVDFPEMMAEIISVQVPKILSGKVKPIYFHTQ

CCN(CC)CCOc1ccc2c(c1)C(=O)c1cc(OCCN(CC)CC)ccc1-2
active: [2] 13.3 µM | [3] 18.8 µM | [4] 18.8 µM | [5] 16.8 µM
inactive: [1] | [6] | [7] | [8] | [9] | [10]

C=CC[N+]1([C@H]2C[C@H]3[C@@H]4CC[C@H]5C[C@H](OC(C)=O)[C@@H](N6CCCCC6)C[C@]5(C)[C@H]4CC[C@]3(C)[C@H]2OC(=O)CC)CCCCC1
not listed: [15] | [16] | [17] | [18]
inactive: all other assays above

COCCO
not listed: [14] | [16] | [17] | [18]
inactive: all other assays above

C=CC(C)(CCC=C(C)C)OC(=O)c1ccccc1 (stereo unspecified)
not listed: [8] | [11] | [12] | [15] | [18]
inactive: all other assays above

CN(C)CC[C@@H](c1ccc(Br)cc1)c1ccccn1
active: [14] 2.66 µM
not listed: [3] | [7] | [9] | [10] | [16] | [17] | [18]
inactive: all other assays above

CC(C)=CCCC(C)CC=O (stereo unspecified)
not listed: [3] | [9] | [10] | [11] | [15] | [18]
inactive: all other assays above

COc1ccc2[nH]c(S(=O)Cc3ncc(C)c(OC)c3C)nc2n1 (stereo unspecified)
not listed: [5] | [14] | [16] | [17] | [18]
inactive: all other assays above

CCCCC(CC)(CO)CO
not listed: [5] | [8] | [11] | [14] | [18]
inactive: all other assays above

CCCCCCCCCCCCC(=O)O
active: [1] 2.74 µM | [3] 54.6 µM | [5] 19.4 µM
not listed: [4] | [13] | [14] | [16] | [17] | [18]
inactive: all other assays above

FC(F)(F)C(F)(F)C(F)(F)C(F)(F)C(F)(F)C(F)(F)CCI
not listed: [2] | [18]
inactive: all other assays above

CC(=O)c1c(C)c([N+](=O)[O-])c(C(C)(C)C)c([N+](=O)[O-])c1C
not listed: [5] | [9] | [10] | [11] | [15] | [18]
inactive: all other assays above

Cl/C(=C\n1cncn1)c1ccc(Cl)cc1Cl
not listed: [5] | [8] | [11] | [12] | [14] | [15] | [18]
inactive: all other assays above

O=C(O)c1cccc(N(Cc2cccnc2)c2ccc(OC(F)F)c(OC(F)F)c2)c1
inactive: [18] | [17] | [12] | [13] | [14] | [5] | [6] | [7]
active: [1] 0.969 µM | [3] 48.6 µM

Cc1ccccc1N=Nc1ccc(N=Nc2c(O)ccc3ccccc23)c(C)c1
not listed: [2] | [14] | [18]
inactive: all other assays above

CCC(C)N(C)C(=O)c1cc2ccccc2c(-c2ccccc2Cl)n1 (stereo unspecified)
not listed: [3] | [15] | [17]
inactive: all other assays above

Nc1nc(N)c(-c2ccccc2)s1
not listed: [9] | [10] | [11] | [12] | [16] | [17] | [18]
inactive: all other assays above

O=C(O)COC(=O)Cc1ccccc1Nc1c(Cl)cccc1Cl
not listed: [3] | [4] | [9] | [10] | [14] | [15] | [17]
inactive: all other assays above

CC(C)c1ccc2c(C(C)C)cc(C(C)C)c(S(=O)(=O)O)c2c1
not listed: [2] | [3] | [12] | [13] | [14]
inactive: all other assays above
